Compound activity (PubChem BioAssay)
TWEAK Fn14 block = inhibitors of TWEAK-Fn14 interaction signaling | 2% of 360,000 active | TWEAK-stimulated Fn14 reporter cells, luciferase luminescence, 8 h | inhibition, % at 10 µM; in the data active = inhibition above about 50%
HIF-2a inh = blocks HIF-2a reporter activity; 786-0 RCC cells HIF-2a reporter, luciferase luminescence, overnight; inhibition, % at 18.8 µM; 0.72% of 360,000 active;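 active = inhibition of the luminescence signal of 40% or more relative to plate controls, in a single-dose primary screen at 18.75 µM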
HSP90 refold inh = blocks HSP90-mediated luciferase refolding in reticulocyte lysate; Rabbit reticulocyte lysate, luciferase refolding luminescence, 3 h; 0.91% of 290,000 active; inhibition, % at 5.6 µM; AID 1789;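 active = inhibition above the screen-wide mean plus 3 SD, computed separately per campaign, cut at about 16% in these data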;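 note: 0% = DMSO wells and 100% = 60 µM geldanamycin wells; inhibitors lower the luminescence because luciferase stays unfolded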
TROY NFkB inh = blocks TROY-dependent signaling in reporter cells; Q293 LMP1-TROYcd NF-kB luciferase reporter, 4 h; inhibition, % at 10 µM; 0.98% of 360,000 active;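 active = compounds whose plate-normalised and pattern-corrected inhibition of the luciferase reporter signal at the single screening dose is 50% or more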
aSyn UTR inh = MLPCN primary screen, SNCA 5' untranslated region. alpha-synuclein 5'UTR reporter, inhibitor activity. AID 1813. 0.82% of 300,000 active. inhibition, % (tested at 7.5 µM); in the data active = inhibition above about 60%;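 note: H4 neuroglioblastoma cells stably carrying SNCA 5'UTR luciferase fusion; 0% = DMSO wells and 100% = positive control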
C8 TRAIL sens = sensitizes caspase-8 expressing cells to TRAIL | inhibition (viability loss, TRAIL sensitization), % at 10 µM | NB7+C8 cells + TRAIL, ATPlite viability luminescence | 1% of 360,000 active;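 active = compounds causing at least 50% loss of cell viability in the single-dose screen, relative to plate controls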
Active calls of the source: *; nt = no result given. Sampled rows, rich in hits. Any-hit rate of the full collection: about 3.9%.

SMILES	TWEAK Fn14 block	HIF-2a inh	HSP90 refold inh	TROY NFkB inh	aSyn UTR inh	C8 TRAIL sens
O=C(CCl)N(c1ccccc1)c1ccccc1	26	20	2	9	7	94*
CCOC(=O)/C(C#N)=N/Nc1ccc(S(=O)(=O)N2CCc3ccccc32)cc1	36	-1	2	52*	15	5
Nc1c(N(CCC2=CCCCC2)C(=O)COc2ccc(F)cc2Cl)c(=O)[nH]c(=O)n1Cc1ccccc1	42	-3	nt	10	nt	88*
Cc1cccc2cc3c(N)c(C#N)sc3nc12	5	5	0	-20	84*	3
c1ccc(-c2noc(-c3ccco3)n2)nc1	53*	-98	10	-16	-17	5
CC(=O)C1=C(O)C(=O)N(CCC(=O)O)C1c1ccccc1Cl (configuration not stated)	59*	11	5	-19	-29	-1
NC(=O)C1CCN(c2ccc3c(c2)S(=O)(=O)c2ccccc2C3=O)CC1	49	-116	nt	63*	-63	-4
N#Cc1cc([N+](=O)[O-])ccc1NC(=O)COC(=O)C1CCC(=O)N1 (configuration not stated)	5	-4	nt	-6	nt	-19
Cc1nn(-c2ccccn2)c2c1C(c1ccccc1Cl)C1=C(N2)c2ccccc2C1=O (configuration not stated)	50*	14	-2	16	42	7
COc1ccc(C(=O)Oc2ccc3c(c2)OCO3)cc1OC	-16	-45	3	-34	-59	-8
Cc1cc(N2CCOCC2)ccc1/C=C\[N+](=O)[O-]	70*	55*	3	50*	-101	8
O=C(COC(=O)c1ccc2c(c1)OCCO2)Nc1cccc(S(=O)(=O)N2CCOCC2)c1	26	13	-2	56*	5	4
O=C(NCCN1CCC(n2c(=O)[nH]c3ccccc32)CC1)c1ccc(F)c(F)c1	21	-3	nt	-15	nt	13
COc1ccc(Br)cc1CN(C)C(=O)c1ccccc1OCc1c(C)noc1C	1	-3	nt	14	8	7
Cc1ccc(S(=O)(=O)NCC(=O)N(CC(=O)NC2CCCC2)CC2CCCO2)cc1 (configuration not stated)	0	7	1	9	-25	11
Cc1ccc(S(=O)(=O)N2C[C@H]3[C@H]4C(=O)N(C5CCCCC5)C(=O)[C@H]4CC(=O)[C@H]3[C@@H]2c2cccc3ccccc23)cc1	-3	6	nt	19	nt	60*
O=C(Nc1nc2ccccc2s1)c1ccccc1	50*	-164	9	1	2	49
COc1ccc(C2C(C(=O)Nc3cc(OC)c(OC)c(OC)c3)c3ccccc3C(=O)N2C)cc1 (configuration not stated)	1	20	4	13	98*	19
O=C(C(=O)N1CCN(C(=O)OCc2ccccc2)CC1)c1cccs1	nt	-3	nt	nt	nt	4
CCCCNC(=O)C1(C)CCN1Cc1cc(C)ccc1C (configuration not stated)	-13	17	nt	-5	nt	-24
COC(=O)c1nc2ccc(N3CCOCC3)cc2c(C)c1C(=O)OC	-32	-174	4	-29	nt	63*
C=CCNC(=S)N/N=C(\C)c1ccccn1	108*	11	8	-42	86*	-7
CCC(=O)N1CCN(c2ccc(NC(=S)NC(=O)c3cc4ccccc4o3)cc2)CC1	18	-23	0	61*	-57	46
CC(C)C(=O)N1CCN(c2ccc(NC(=S)NC(=O)c3cc4ccccc4o3)cc2)CC1	-19	-8	5	46	-54	41
Cc1ccc(N2CC(C(=O)Nc3ccc4c(c3)OCCO4)CC2=O)cc1C (configuration not stated)	54*	17	1	46	-16	-8
COc1ccc(CN2CCOCC2)cc1OC	99*	3	-3	nt	-4	1
COc1ccc(/C=C(\C#N)C(=O)OCC(=O)Nc2ccc(-c3nc4ccc(C)cc4s3)cc2)cc1	-3	-206	1	9	-70	54*
Cc1cc2c(=O)[nH]c(N)nc2[nH]1	-8	18	nt	-5	nt	-7
COC(=O)[C@@]12C[C@@H](CC(=O)NCCc3ccccc3OC)C(=O)N(CCc3ccc(OC)c(OC)c3)C1=CCC(C)(C)C2	nt	-15	nt	nt	nt	12
Cc1ccc2sc(C)cc(=O)c2c1	-4	-14	nt	-18	nt	-6
